Screening results (PubChem BioAssay)
KB-V1 MDR tox: kills drug-selected multidrug resistant KB-V1 cells. Potency, µM (series often up to 46.1 µM), most hits filed as cytotoxic. 400,000 compounds, 3.4% hits. KB-V1 MDR cells viability, CellTiter-Glo, 72 h; further: nearly all actives have a fitted effect of over 60% in size
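Cytotoxicity toward P-gp-expressing KB-V1 cells was determined as loss of CellTiter-Glo luminescence after 72 h at 37 degrees C. Compounds were tested in quantitative HTS format across a concentration range, with curves fitted to normalized data.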
SW480 rerep: DNA re-replication induction in SW480 cells; Potency, µM (highest dose often 46.1 µM), hits mostly activators; 340,000 compounds, 1.8% hits; SW480 DNA re-replication, Hoechst DNA content imaging, 48 h; AID 624297; further: nearly all actives have a fitted effect of over 55% in size
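Image-based read-out: total Hoechst fluorescence of nuclei (405 nm excitation, 500-530 nm emission), with hits raising the fraction of high-intensity nuclei. SW480 colon cells incubated 48 hr with compounds at 37 C.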
PINK1 modulator: changes PINK1 expression; PINK1 immunofluorescence, high-content cytometry, 24 h; Potency, µM (series often up to 76.6 µM), hits mostly activators; 410,000 compounds, 0.2% hits; active means well fitted activation curve with a large enough effect; inconclusive means small, poorly fitted or top-dose-only effect; cell line not stated here; further: nearly all actives have a fitted effect of over 65% in size
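Readout is PINK1 immunofluorescence, quantified alongside mitochondrial, cell and nuclear markers by laser-scanning microplate cytometry. Cells from a stable line were exposed to compound titrations (5 concentrations) for 24 hours, with CCCP controls.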
MCF10A rereplic: induces DNA re-replication in MCF 10a normal breast cells. Potency, µM (highest dose often 46.1 µM), hits mostly activators. 350,000 compounds, 2.9% hits. MCF 10A DNA re-replication, Hoechst nuclear intensity, 48 h; further: nearly all actives have a fitted effect of over 50% in size
KB-3-1 cytotox: kills parental KB-3-1 adenocarcinoma cells. 400,000 compounds, 1.4% hits. KB-3-1 viability, CellTiter-Glo ATP luminescence, 72 h. Potency, µM (highest dose often 46.1 µM), usual class: cytotoxic; further: nearly all actives have a fitted effect of over 60% in size
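Cytotoxicity in the drug-sensitive parental line KB-3-1 was scored as loss of CellTiter-Glo luminescence following 72 h incubation with compound. Values come from curve fitting of normalized concentration-response data.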
Numbers stand for hits; 0 = inactive; ? = inconclusive; - = no result given. Compounds with a hit are over-represented: about 6.7% of the library has one in this group of screens. Unless noted, the call rests on the fitted dose curve; in most records, active means well fitted curve in the direction sought with a large enough effect; inconclusive means small, poorly fitted or top-dose-only effect, or another doubt; inactive means no such curve, though single readings can be large; an effect the other way counts as inactive or inconclusive.

SMILES | KB-V1 MDR tox | SW480 rerep | PINK1 modulator | MCF10A rereplic | KB-3-1 cytotox
O=[N+]([O-])C1C(c2ccccc2)C12c1ccccc1-c1ccccc12 (configuration not stated) | 5.2µM | - | 0 | - | ?
CN(C)/C=C(\C#N)S(=O)(=O)C(C)(C)C | 0 | 0 | 0 | 5.2µM | 0
O=C1NC(c2ccccn2)Nc2sc3c(c21)CCC3 (configuration not stated) | 0 | 0 | 0 | 16.4µM | 0
COCCNc1nc(NCc2ccc(C(C)C)cc2)c2sccc2n1 | 0 | - | ? | - | 0
Cc1ccc(C(=O)O)cc1NC(=S)NC(=O)c1ccc(COc2ccccc2)cc1 | 0 | 0 | 0 | ? | 0
C=CCC[C@@H](Cc1ccc(F)cc1)C(=O)OC[C@@H]1CCCN1C(=O)[C@@H](CC=C)CC(=O)N[C@@H](CO)Cc1ccccc1 | 0 | 0 | 0 | 0 | 16.4µM
CCC1=NN(C(=O)c2ccccc2O)C(O)(c2ccccc2)C1 (configuration not stated) | ? | 16.4µM | 0 | ? | ?
O=C(OCc1ccccc1)c1cc(S(=O)(=O)N2CCCCC2)ccc1N1CCOCC1 | ? | 0 | 0 | 0 | ?
Cc1ccc(Cn2ncc(Cl)c(Cl)c2=O)cc1 | 0 | ? | 0 | ? | 0
Cc1ccc(NC(=O)CSc2ccccc2NC(=O)c2ccccc2)cc1Cl | ? | 0 | 0 | 21µM | 0
Cc1cccc2sc(NNC(=O)c3ccc(S(=O)(=O)N4CCc5ccccc5C4)cc3)nc12 | 0 | 4.1µM | 0 | ? | 5.8µM
Cc1c(C(=O)NCc2ccc3c(c2)OCO3)sc(=O)n1Cc1ccc(S(C)(=O)=O)cc1 | ? | - | 0 | - | ?
FC(F)(F)c1ccc(N2CCOCC2)c(Nc2nc3ccccc3n3cnnc23)c1 | ? | ? | 0 | 23µM | ?
Cc1ccc(N(Cc2ccccc2)C(=O)c2cccc(F)c2)cc1 | 0 | 0 | 0 | 0 | 0
O=C(O)c1ccc(/C=C/c2nc3ccccc3c(=O)[nH]2)cc1 | 0 | ? | 0 | 0 | 0
COc1ccccc1OCC(=O)OCC(=O)NC1CCCCC1 | 0 | 0 | 0 | 0 | 0
CCCN1CCN(CCCNC(=O)c2ccc(CS(=O)c3ccc(OC)cc3)o2)CC1 (configuration not stated) | 0 | 0 | 0 | 0 | 0
COC(=O)C(NNc1ccc(F)cc1)(NC(=O)c1ccccc1)C(F)(F)F (configuration not stated) | 18.4µM | 0 | 0 | 0 | 0
Cc1ccc(-n2nnc(-c3nc(-c4cccs4)no3)c2N)cc1C | - | - | 0 | - | -
COc1cccc(CSCC(=O)NCCc2ccccc2)c1OC | 0 | 0 | 0 | 0 | 0
CN(C)S(=O)(=O)N1CCC(Oc2ccc(C(=O)N3C[C@@H]4CCC[C@H]3C4)cc2)CC1 | 9.2µM | 0 | 0 | 0 | 0
CCOC(=O)C1CCN(S(=O)(=O)c2cc3c4c(c2)CC(=O)N4CCC3)CC1 | 0 | - | 0 | - | 0
CCC(=O)N1CCc2cc(S(=O)(=O)NC(CC(C)C)C(=O)N3CCc4ccccc43)ccc21 (configuration not stated) | 13µM | ? | 0 | 0 | 0
CC1(C(=O)NCc2ccccc2)CSCC(=O)N1CCOc1ccccc1 (configuration not stated) | ? | - | - | - | 0
CSc1ccccc1OCc1cc(C(=O)NCCC2=CCCCC2)no1 | 23.1µM | 0 | 0 | 0 | 0
SMILES | KB-V1 MDR tox | SW480 rerep | PINK1 modulator | MCF10A rereplic | KB-3-1 cytotox
CN1CCN(c2ccc(S(=O)(=O)N3CCOCC3)cc2NC(=O)Cc2ccccc2F)CC1 | 0 | 0 | 0 | 0 | 0
CCOC(=O)CN(C(=O)Cn1nnc(-c2ccc(C)cc2)n1)C(CC)C(=O)NC1CCCC1 (configuration not stated) | 4.11µM | 0 | 0 | 0 | 0
COc1ccc(-c2cccc(NS(=O)(=O)c3cc(C)c(Cl)cc3C)c2)nn1 | 0 | - | 0 | - | 0
Cc1ccccc1CN1C(=O)c2ccccc2S(=O)c2ccc(C(=O)N3CCOCC3)cc21 (configuration not stated) | 0 | - | 0 | - | 0
CCN1CCN(C(=O)C2CCN(Cc3cc(Cl)ccc3O)CC2)CC1 | 0 | 0 | - | 12µM | 0
c1ccc2c(c1)oc1c(N3CCOCC3)ncnc12 | 0 | 0 | 0 | 0 | 0
O=C(NCc1cccnc1)C1c2ccccc2C(=O)N1C1CCCCCCC1 (configuration not stated) | 0 | 0 | ? | 0 | 0
Cc1ccc(CNC(=O)CN2CCCN(Cc3ccc(F)cc3)S2(=O)=O)cc1 | 0 | - | 0 | - | 0
O=C(c1cccc(F)c1)N1CCN(c2cccc(Cl)c2)CC1 | 12µM | ? | 0 | ? | 21µM
